PubChem BioAssay (NCATS)
Inconclusive results are not listed. Calls of active or inactive are those of the source. The call rests on the fitted dose curve; in most records, active means well fitted inhibition curve with a large enough effect; inconclusive means small, poorly fitted or top-dose-only effect; inactive means flat fitted curve, though single readings scatter.

How the values were obtained:
Assay in all cases: qHTS profiling for inhibitors of Plasmodium falciparum proliferation (AID 504749); further: nearly all actives have a fitted effect of over 60% in size
Details in all cases: P. falciparum in erythrocytes, SYBR Green DNA, 72 h; series mostly up to 28.7 µM
CP247 = tested on: CP247
In short: (§1)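 P. falciparum-infected erythrocytes (0.3% parasitemia, 2.5% hematocrit) incubated with compound 72 h at 37 C, 5% CO2. Parasite DNA detected by SYBR Green after lysis, overnight at room temperature; normalised to 0.29 uM artemisinin and DMSO.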

CP250 = tested on: CP250
In short: as §1

CP252 = tested on: CP252
In short: as §1

CP256 = tested on: CP256
In short: as §1

CP260 = tested on: CP260
In short: as §1

CP262 = tested on: CP262
In short: as §1

CP265 = tested on: CP265
In short: as §1

CP266 = tested on: CP266
In short: as §1

CP268 = tested on: CP268
In short: as §1

CP269 = tested on: CP269
In short: as §1

Measured: Potency
Potency means the concentration at half of the fitted maximal effect.

CCn1cc(C(=O)O)c(=O)c2cnc(N3CCNCC3)nc21
inactive: all assays above

O=C(O)COc1nn(Cc2ccccc2)c2ccccc12
inactive: all assays above

COc1ccc(Cl)cc1C(=O)NCCc1ccc(S(=O)(=O)NC(=O)NC2CCCCC2)cc1
inactive: all assays above

Nc1ccc(S(=O)(=O)Nc2ccccc2)cc1
inactive: all assays above

COc1ccccc1O
inactive: all assays above

Cc1cccc(C)c1NC(=O)CN(CC(=O)O)CC(=O)O
inactive: all assays above

Cc1cc(C(C#N)c2ccc(Cl)cc2)c(Cl)cc1NC(=O)c1cc(I)cc(I)c1O (stereo not given)
inactive: all assays above

COc1ccc2c(c1)C(=O)N(CCc1ccc(S(=O)(=O)NC(=O)NC3CCCCC3)cc1)C(=O)C2(C)C
inactive: all assays above

COc1cc(C)c(Cc2cnc(N)nc2N)cc1OC
inactive: all assays above

CCOc1ccc2ccccc2c1C(=O)N[C@@H]1C(=O)N2[C@@H]1SC(C)(C)[C@@H]2C(=O)O
inactive: all assays above

OCC(O)CN1CCN(c2ccccc2)CC1 (stereo not given)
inactive: all assays above

Cc1c(Cl)cccc1Nc1ccccc1C(=O)O
inactive: all assays above

COc1cc(C(=O)N2CCOCC2)cc(OC)c1OC
inactive: all assays above

NC1CCN(c2cccc(Cl)n2)CC1
inactive: all assays above

NC(=O)NNc1ccccc1
inactive: all assays above

Nc1ccc(S(=O)(=O)NC(=O)c2ccccc2)cc1
inactive: all assays above

O=c1cc[nH]c(=O)[nH]1
inactive: all assays above

CCN(CC)CCNC(=O)c1c(C)[nH]c(/C=C2\C(=O)Nc3ccc(F)cc32)c1C
active: CP247 10 µM | CP250 14.1 µM | CP252 7.94 µM | CP256 11.2 µM | CP260 7.08 µM | CP269 5.36 µM

Cn1c(=O)c2c(ncn2CC2OCCO2)n(C)c1=O
inactive: all assays above

CCCCN(CCCC)CC(O)c1cc(Cl)cc2c1-c1ccc(Cl)cc1/C2=C/c1ccc(Cl)cc1 (stereo not given)
active: CP247 0.0398 µM | CP250 0.0282 µM | CP252 0.0355 µM | CP256 0.0794 µM | CP260 0.0316 µM | CP262 0.0338 µM | CP265 0.112 µM | CP266 0.135 µM | CP268 0.135 µM | CP269 0.0379 µM

CC12CCC(CC1)C(C)(C)O2
inactive: all assays above

O=C(O)c1ccccc1O
inactive: all assays above

O=C1NS(=O)(=O)c2ccccc21
inactive: all assays above

CCN(CC)CCSC(=O)C(c1ccccc1)c1ccccc1
inactive: all assays above

N[C@@H](CSCCCO)C(=O)O
inactive: all assays above

CCN(CC)CCNC(=O)c1cc(Cl)c(N)cc1OC
inactive: all assays above

CCCOC(=O)c1ccccc1
not listed: CP262
inactive: all other assays above

C#CCN(C)Cc1ccccc1
not listed: CP266
inactive: all other assays above

O=C1OC(OC(=O)c2cccnc2Nc2cccc(C(F)(F)F)c2)c2ccccc21 (stereo not given)
inactive: all assays above

CCCCN(CCCC)CCCOC(=O)c1ccc(N)cc1
not listed: CP265
inactive: all other assays above

CCCCc1ncc(/C=C(\Cc2cccs2)C(=O)O)n1Cc1ccc(C(=O)O)cc1
inactive: all assays above

C[C@H]1O[C@@H](n2cc(F)c(=O)[nH]c2=O)[C@H](O)[C@@H]1O
not listed: CP266
inactive: all other assays above

Oc1cccc(O)c1
inactive: all assays above

CC1=C(CC(=O)O)c2cc(F)ccc2/C1=C\c1ccc(S(C)=O)cc1 (stereo not given)
not listed: CP266
inactive: all other assays above

Nc1nc2c(ncn2CCC(CO)CO)c(=O)[nH]1
not listed: CP266
inactive: all other assays above

O=S(=O)(O)c1cc(I)c(O)c2ncccc12
not listed: CP260
inactive: all other assays above

NC(CSCC(=O)O)C(=O)O (stereo not given)
not listed: CP266
inactive: all other assays above

CC1(C)OC(=O)NC1=O
not listed: CP260
inactive: all other assays above

CCCCN1CCCC[C@H]1C(=O)Nc1c(C)cccc1C
not listed: CP265
inactive: all other assays above

CCC(=O)c1ccc(O)cc1
inactive: all assays above

CC(C)(C)C(=O)NCCCC(=O)O
not listed: CP260
inactive: all other assays above

CC[C@@]1(c2ccccc2)NC(=O)N(C)C1=O
not listed: CP262
inactive: all other assays above

C[C@H](N)[C@H](O)c1cccc(O)c1
inactive: all assays above

O=C1NC(=O)[C@@]2(CCOc3ccc(F)cc32)N1
not listed: CP266
inactive: all other assays above

NS(=O)(=O)c1cc2c(cc1Cl)NC(CSCc1ccccc1)=NS2(=O)=O
inactive: all assays above

Cc1cc(N)c2ccccc2[n+]1CCCCCCCCCC[n+]1c(C)cc(N)c2ccccc21
active: CP247 1.58 µM | CP250 0.708 µM | CP252 0.447 µM | CP256 0.0794 µM | CP260 0.631 µM | CP262 0.181 µM | CP265 0.0004 µM | CP268 0.572 µM | CP269 0.51 µM

CNC(=O)Oc1ccc2c(c1)[C@]1(C)CCN(C)[C@@H]1N2C
active: CP247 1.58 µM | CP250 1.58 µM | CP252 1.78 µM | CP256 2 µM | CP260 8.91 µM | CP265 1.58 µM

O=C(CCCN1CCN(c2ccccn2)CC1)c1ccc(F)cc1
inactive: all assays above

CC(O)CN(CCN(CC(C)O)CC(C)O)CC(C)O (stereo not given)
not listed: CP266
inactive: all other assays above

Cc1c(O)cccc1C(=O)N[C@@H](CSc1ccccc1)[C@H](O)CN1C[C@H]2CCCC[C@H]2C[C@H]1C(=O)NC(C)(C)C
inactive: CP250 | CP262 | CP266
